# Data: PubChem BioAssay (NCI)
# This is part of a sample that, as a whole, favours compounds with a hit. Of some 83,000 tested, about 20% had one in any assay.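 Interpretation: 100, growth as untreated; towards 0, rising growth inhibition; 0, no net growth; 0 to -100, cell death. Compounds scoring below 10 were considered active.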 Unmarked numbers belong to inactive results. Calls of active or inactive are those of the source.
# Tested on: SK-MEL-28 melanoma
# Test: NCI-60 one-dose screen, 48 h (100 = growth as untreated, 0 = no growth, -100 = all killed)
# Conditions: 10 µM
row,SMILES,growth
1,Cc1ccc(-n2nnc3c(sc4ccccc43)c2=O)cc1,89.9%
2,Nc1ccn([C@@H]2O[C@H](COP(=O)(O)O[C@@H]3C[C@H](n4cc(F)c(=O)[nH]c4=O)O[C@@H]3COP(=O)(O)O[C@@H]3C[C@H](n4cc(F)c(=O)[nH]c4=O)O[C@@H]3COP(=O)(O)O[C@@H]3C[C@H](n4cc(F)c(=O)[nH]c4=O)O[C@@H]3COP(=O)(O)O[C@@H]3C[C@H](n4cc(F)c(=O)[nH]c4=O)O[C@@H]3COP(=O)(O)O[C@@H]3C[C@H](n4cc(F)c(=O)[nH]c4=O)O[C@@H]3COP(=O)(O)O[C@@H]3C[C@H](n4cc(F)c(=O)[nH]c4=O)O[C@@H]3COP(=O)(O)O[C@@H]3C[C@H](n4cc(F)c(=O)[nH]c4=O)O[C@@H]3COP(=O)(O)O[C@@H]3C[C@H](n4cc(F)c(=O)[nH]c4=O)O[C@@H]3COP(=O)(O)O[C@@H]3C[C@H](n4cc(F)c(=O)[nH]c4=O)O[C@@H]3COP(=O)(O)O[C@@H]3C[C@H](n4cc(F)c(=O)[nH]c4=O)O[C@@H]3COP(=O)(O)OCCOCCOCCOCCOCCOCCO)[C@H](O)C2O)c(=O)n1 (some centres not stated),52.3%
3,COc1ccc(-c2nnc(COc3ccc(NC(=O)Nc4cccc(C(F)(F)F)c4)cc3F)o2)cc1,73.4%
4,Fc1ccc(Nc2ccnc(N3CCN(c4ccnc5cc(Cl)ccc45)CC3)n2)cc1,81%
5,CCOC(=O)c1cc(-c2ccccc2)nc(N)n1,111%
6,CC1(CO)CCCC12OCCO2 (configuration not stated),108%
7,CCc1c(C)[nH]c(=O)c(C(N)=O)c1C#N,114%
8,CCOc1ccc2c(c1)CC[C@@H]1[C@@H]2CC[C@]2(C)[C@@H](O)[C@@H](O)C[C@@H]12,100%
9,COc1ccc(OC)c([N+](=O)[O-])c1C=O,103%
10,CCOC(=O)Nc1ccc2c(c1)C(=O)N(CC)c1ccccc1O2,63.4%
11,Cc1ccc(C)c2c1sc1nc3n[nH]c(N)c3c(=N)n12,106%
12,c1ccc(CC(NCCNC(Cc2ccccc2)c2ccccc2)c2ccccc2)cc1 (configuration not stated),50.2%
13,Cc1ccc2nc(-c3ccc(OCC(=O)N=Nc4c(O)[nH]c5ccccc45)cc3)[nH]c2c1,102%
14,COc1ccc2c(=O)cc(C(Cl)(Cl)Cl)oc2c1,-82.7% (active)
15,c1ccc(OCCC[P+](c2ccccc2)(c2ccccc2)c2ccccc2)cc1,26%
16,COc1cc(CSc2nc3ccc(C)cc3c(=O)n2Cc2ccccc2)cc(OC)c1OC,52%
17,C[N+]1=C(/C=C/c2ccc(I)cc2)C(C)(C)c2ccccc21,84.7%
18,COc1ccccc1S(=O)(=O)Nc1ccc2c(c1)CN(C)C(=O)N2,48.9%
19,CCC(O)c1ccc(Br)cc1NC(=O)c1cccc(Cl)c1 (configuration not stated),29.3%
20,CCCCn1c(=O)[nH]c(N)c(C(c2ccc(Cl)cc2)c2c(N)[nH]c(=O)n(CCCC)c2=O)c1=O,44.7%
21,COc1ccc(C(=O)/C=C/c2cc(-c3ccc4c(c3)OCO4)n[nH]2)cc1OC,103%
22,COc1ccc2oc(=O)cc(C(c3ccc[nH]3)c3ccc[nH]3)c2c1,37.7%
